Four molecules from PubChem BioAssay (EPA / NIEHS) can be followed below.

Active and inactive are the calls of the source. How the source made its calls: active means hit-call score of the fitted dose curve at least 0.9, where 1 is the maximum; inactive means score below 0.9.

Common to all, as to conditions: mRNA level, 48 h; actives raise or lower the signal
Read-out in experiment [1]: Interleukin 6 Receptor (IL6R), IL6R (gene 3570)
The experiment can be described thus: LTEA_HepaRG_IL6R: Life Technologies and Expression Analysis (LTEA) Assay for Interleukin 6 Receptor (IL6R) using HepaRG (AID 2283510). Put shortly:
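Differentiated human HepaRG cells, plated 48 h then switched to serum-free induction medium, were dosed in duplicate for 48 h at eight half-log concentrations up to 100 uM in 0.5% DMSO. IL6R mRNA quantified by qRT-PCR, normalized to ACTB/GAPDH/POLR2A; bidirectional fit versus DMSO.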

Read-out in experiment [2]: Potassium channel subfamily K member 1 (KCNK1), KCNK1 (gene 3775)
The experiment is described as follows: LTEA_HepaRG_KCNK1: Life Technologies and Expression Analysis (LTEA) Assay for Potassium channel subfamily K member 1 (KCNK1) using HepaRG (AID 2283511). Put shortly:
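Differentiated human HepaRG cells in serum-free induction medium were exposed in duplicate for 48 h to 8 half-log concentrations up to 100 uM in 0.5% DMSO. KCNK1 mRNA was measured by TaqMan qRT-PCR, normalized to ACTB, GAPDH and POLR2A, and fitted bidirectionally versus DMSO.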

Read-out in experiment [3]: Keratin 19 (KRT19), KRT19 (gene 3880)
The experiment is described as follows: LTEA_HepaRG_KRT19: Life Technologies and Expression Analysis (LTEA) Assay for Keratin 19 (KRT19) using HepaRG (AID 2283512). The procedure, abridged: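 HepaRG, 48 h chemical exposure, 8-pt half-log CRC from 100 uM, 0.5% DMSO vehicle, duplicates. Readout: TaqMan qRT-PCR of KRT19 mRNA, housekeeping-normalized (ACTB/GAPDH/POLR2A). Bidirectional fit vs DMSO baseline.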

Read-out in experiment [4]: JUN Transcription Factor, JUN (gene 3725)
The experiment can be described thus: LTEA_HepaRG_JUN: Life Technologies and Expression Analysis (LTEA) Assay for JUN Transcription Factor using HepaRG (AID 2283513). The procedure, abridged: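 Differentiated HepaRG cells were exposed to chemicals for 48 h in serum-free induction medium, 8 concentrations from 100 uM in half-log steps, 0.5% DMSO vehicle, in duplicate. JUN mRNA was quantified by TaqMan qRT-PCR, normalized to ACTB, GAPDH, POLR2A.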

Read-out in experiment [5]: Lipase C (LIPC), LIPC (gene 3990)
The experiment is described as follows: LTEA_HepaRG_LIPC: Life Technologies and Expression Analysis (LTEA) Assay for Lipase C (LIPC) using HepaRG (AID 2283514). The procedure, abridged:
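Differentiated human HepaRG cells in serum-free induction medium were exposed in duplicate for 48 h to eight concentrations (top 100 uM, half-log steps, 0.5% DMSO). LIPC mRNA was quantified by TaqMan qRT-PCR, normalized to ACTB, GAPDH and POLR2A, with bidirectional fitting versus DMSO.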

Read-out in experiment [6]: Lipoprotein lipase (LPL), LPL (gene 4023)
The experiment can be described thus: LTEA_HepaRG_LPL: Life Technologies and Expression Analysis (LTEA) Assay for Lipoprotein lipase (LPL) using HepaRG (AID 2283515). Put shortly: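 Differentiated human HepaRG cells in serum-free induction medium were exposed in duplicate for 48 h to eight half-log concentrations (top 100 uM) in 0.5% DMSO. LPL mRNA was quantified by TaqMan qRT-PCR, normalized to ACTB, GAPDH and POLR2A.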

Read-out in experiment [7]: MicroRNA 122 (MIR122), gene 406906
The experiment is described as follows: LTEA_HepaRG_MIR122: Life Technologies and Expression Analysis (LTEA) Assay for MicroRNA 122 (MIR122) using HepaRG (AID 2283516). Further: the transcript read is the microRNA miR-122. The procedure, abridged: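 Differentiated human HepaRG cells were exposed 48 h in serum-free induction medium to eight half-log concentrations (top 100 uM, 0.5% DMSO). Transcript level was measured by TaqMan qRT-PCR, normalized to ACTB, GAPDH and POLR2A, and fitted bidirectionally versus DMSO.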

Read-out in experiment [8]: matrix metalloproteinase-10 (MMP10), MMP10 (gene 4319)
The experiment can be described thus: LTEA_HepaRG_MMP10: Life Technologies and Expression Analysis (LTEA) Assay for matrix metalloproteinase-10 (MMP10) using HepaRG (AID 2283517). The procedure, abridged:
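HepaRG, collagen I, ~100,000 cells/well; serum-free induction medium; 48 h exposure, duplicate, 8-pt half-log to 100 uM, 0.5% DMSO. Readout: TaqMan qRT-PCR, normalized to ACTB/GAPDH/POLR2A; bidirectional fit vs DMSO.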

Read-out in a further experiment: MYC, MYC (gene 4609)
The experiment can be described thus: LTEA_HepaRG_MYC: Life Technologies and Expression Analysis (LTEA) Assay for MYC using HepaRG (AID 2283518). The procedure, abridged: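 qRT-PCR read-out of MYC transcript (Fluidigm TaqMan, housekeeping-normalized) after 48 h chemical exposure of HepaRG cells; eight concentrations, top 100 uM, half-log steps. Bidirectional curve fitting against 0.5% DMSO vehicle baseline.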

Read-out in experiment [9]: matrix metalloproteinase-3 (MMP3), MMP3 (gene 4314)
The experiment can be described thus: LTEA_HepaRG_MMP3: Life Technologies and Expression Analysis (LTEA) Assay for matrix metalloproteinase-3 (MMP3) using HepaRG (AID 2283519). The procedure, abridged:
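Differentiated human HepaRG cells, plated 48 h on collagen I, were exposed in duplicate for 48 h in serum-free induction medium to eight half-log concentrations up to 100 uM in 0.5% DMSO. MMP3 mRNA was quantified by TaqMan qRT-PCR, normalised to ACTB, GAPDH and POLR2A.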

Read-out in experiment [10]: Paternally Expressed 10 (PEG10), PEG10 (gene 23089)
The experiment can be described thus: LTEA_HepaRG_PEG10: Life Technologies and Expression Analysis (LTEA) Assay for Paternally Expressed 10 (PEG10) using HepaRG (AID 2283520). The procedure, abridged:
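Differentiated HepaRG cells, plated 48 h then switched to serum-free induction medium, were exposed in duplicate for 48 h to eight half-log concentrations topping at 100 uM in 0.5% DMSO. PEG10 mRNA was quantified by TaqMan qRT-PCR, normalised to ACTB, GAPDH and POLR2A.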

Read-out in experiment [11]: Protein phosphatase 2A (PPP2R4), PTPA (gene 5524)
The experiment can be described thus: LTEA_HepaRG_PPP2R4: Life Technologies and Expression Analysis (LTEA) Assay for Protein phosphatase 2A (PPP2R4) using HepaRG (AID 2283522). The procedure, abridged: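 Differentiated HepaRG cells in serum-free induction medium were exposed in duplicate for 48 h to eight concentrations, top 100 uM with half-log dilutions, in 0.5% DMSO. PPP2R4 mRNA was quantified by TaqMan qRT-PCR, normalized to ACTB, GAPDH and POLR2A.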

Read-out in experiment [12]: Phosphatase and tensin (PTEN), PTEN (gene 5728)
The experiment is described as follows: LTEA_HepaRG_PTEN: Life Technologies and Expression Analysis (LTEA) Assay for Phosphatase and tensin (PTEN) using HepaRG (AID 2283523). Put shortly: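 Differentiated human HepaRG cells, plated 48 h then switched to serum-free induction medium, were exposed in duplicate for 48 h to eight half-log concentrations up to 100 uM in 0.5% DMSO. PTEN mRNA measured by TaqMan qRT-PCR, normalized to ACTB/GAPDH/POLR2A, bidirectional fit versus DMSO.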

Read-out in experiment [13]: solute carrier (SLC22A1), SLC22A1 (gene 6580)
The experiment can be described thus: LTEA_HepaRG_SLC22A1: Life Technologies and Expression Analysis (LTEA) Assay for solute carrier (SLC22A1) using HepaRG (AID 2283524). The procedure, abridged:
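Human HepaRG cells were plated 48 h, switched to serum-free induction medium, then exposed in duplicate for 48 h to 8-point half-log series from 100 uM in 0.5% DMSO. SLC22A1 mRNA measured by qRT-PCR, normalized to ACTB/GAPDH/POLR2A, fitted bidirectionally versus DMSO.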

Read-out in experiment [14]: Pyruvate Dehydrogenase Kinase 4 (PDK4), PDK4 (gene 5166)
The experiment is described as follows: LTEA_HepaRG_PDK4: Life Technologies and Expression Analysis (LTEA) Assay for Pyruvate Dehydrogenase Kinase 4 (PDK4) using HepaRG (AID 2283525). Put shortly: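 Differentiated human HepaRG cells, pre-cultured 48 h, were exposed in duplicate for 48 h in serum-free induction medium to eight half-log concentrations up to 100 uM in 0.5% DMSO. PDK4 mRNA was quantified by qRT-PCR, normalized to ACTB, GAPDH and POLR2A, bidirectional fitting versus DMSO.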

Read-out in experiment [15]: NAD(P)H dehydrogenase [quinone] 1 (NQO1), NQO1 (gene 1728)
The experiment is described as follows: LTEA_HepaRG_NQO1: Life Technologies and Expression Analysis (LTEA) Assay for NAD(P)H dehydrogenase [quinone] 1 (NQO1) using HepaRG (AID 2283526). The procedure, abridged: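 Differentiated HepaRG cells, plated 48 h and then switched to serum-free induction medium, were exposed in duplicate for 48 h to 8-point half-log concentrations up to 100 uM in 0.5% DMSO. mRNA measured by qRT-PCR, normalized to ACTB, GAPDH, POLR2A; bidirectional fit versus DMSO.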

Read-out in experiment [16]: succinate dehydrogenase complex iron sulfur subunit B (SDHB), SDHB (gene 6390)
The experiment is described as follows: LTEA_HepaRG_SDHB: Life Technologies and Expression Analysis (LTEA) Assay for succinate dehydrogenase complex iron sulfur subunit B (SDHB) using HepaRG (AID 2283528). Put shortly: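 SDHB transcript level read by TaqMan qRT-PCR, housekeeping-normalised (ACTB, GAPDH, POLR2A), after 48 h chemical treatment of plated HepaRG cells; eight concentrations top 100 uM, half-log steps, 0.5% DMSO, duplicates; fitted both directions against DMSO.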

Read-out in experiment [17]: Signal transducer and activator of transcription 3 (Homo sapiens) (UniProt P40763)
The experiment can be described thus: LTEA_HepaRG_STAT3: Life Technologies and Expression Analysis (LTEA) Assay for Signal transducer and activator of transcription (STAT3) using HepaRG (AID 2283529). The procedure, abridged:
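Differentiated human HepaRG cells in serum-free induction medium were exposed in duplicate for 48 h to eight half-log concentrations up to 100 uM in 0.5% DMSO. STAT3 mRNA was quantified by TaqMan qRT-PCR, normalized to ACTB, GAPDH and POLR2A, and fitted bidirectionally against DMSO.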

Read-out in experiment [18]: Nuclear factor erythroid 2-related factor 2 (Homo sapiens) (UniProt Q16236)
The experiment can be described thus: LTEA_HepaRG_NFE2L2: Life Technologies and Expression Analysis (LTEA) Assay for Nuclear factor erythroid 2-related factor 2 (NFE2L2) Transcription Factor using HepaRG (AID 2283527). The procedure, abridged: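 Differentiated human HepaRG cells in serum-free induction medium were exposed for 48 h to eight concentrations (top 100 uM, half-log dilutions, 0.5% DMSO), in duplicate. NFE2L2 mRNA was quantified by TaqMan qRT-PCR, normalized to ACTB, GAPDH and POLR2A, with bidirectional fitting versus DMSO.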

Read-out in experiment [19]: Nuclear factor NF-kappa-B p105 subunit (Homo sapiens) (UniProt P19838)
The experiment is described as follows: LTEA_HepaRG_NFKB1: Life Technologies and Expression Analysis (LTEA) Assay for Nuclear Factor Kappa B Subunit 1 (NFKB1) using HepaRG (AID 2283521). The procedure, abridged: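 NFKB1 transcript was measured by TaqMan qRT-PCR on Fluidigm arrays, normalised to three housekeeping genes and fitted in both directions against 0.5% DMSO. HepaRG cells were dosed in duplicate for 48 h in serum-free induction medium, eight half-log steps from 100 uM.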

Signal transducer and activator of transcription 3 (Homo sapiens), sequence (P40763 whole entry, looked up): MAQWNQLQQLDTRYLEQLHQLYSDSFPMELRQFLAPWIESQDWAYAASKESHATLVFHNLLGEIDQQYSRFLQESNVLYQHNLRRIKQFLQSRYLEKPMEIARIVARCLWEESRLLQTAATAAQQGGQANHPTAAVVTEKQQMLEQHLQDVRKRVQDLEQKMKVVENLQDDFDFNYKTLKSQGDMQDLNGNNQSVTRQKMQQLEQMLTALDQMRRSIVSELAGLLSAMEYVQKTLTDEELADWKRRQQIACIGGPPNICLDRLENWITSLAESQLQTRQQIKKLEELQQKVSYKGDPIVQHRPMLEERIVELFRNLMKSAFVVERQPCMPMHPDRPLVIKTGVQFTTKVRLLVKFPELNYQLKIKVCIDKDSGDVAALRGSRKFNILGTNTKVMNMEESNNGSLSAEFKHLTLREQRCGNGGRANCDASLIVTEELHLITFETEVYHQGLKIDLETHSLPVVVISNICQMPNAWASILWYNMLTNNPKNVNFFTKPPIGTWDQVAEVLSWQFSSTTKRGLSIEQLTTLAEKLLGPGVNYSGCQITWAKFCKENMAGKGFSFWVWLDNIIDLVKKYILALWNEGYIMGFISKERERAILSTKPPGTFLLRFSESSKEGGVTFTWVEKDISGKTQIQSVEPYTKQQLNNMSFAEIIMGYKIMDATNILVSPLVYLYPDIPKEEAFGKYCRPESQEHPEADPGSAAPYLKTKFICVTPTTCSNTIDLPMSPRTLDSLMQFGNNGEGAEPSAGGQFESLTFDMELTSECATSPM
Nuclear factor erythroid 2-related factor 2 (Homo sapiens), sequence (Q16236 whole entry, looked up): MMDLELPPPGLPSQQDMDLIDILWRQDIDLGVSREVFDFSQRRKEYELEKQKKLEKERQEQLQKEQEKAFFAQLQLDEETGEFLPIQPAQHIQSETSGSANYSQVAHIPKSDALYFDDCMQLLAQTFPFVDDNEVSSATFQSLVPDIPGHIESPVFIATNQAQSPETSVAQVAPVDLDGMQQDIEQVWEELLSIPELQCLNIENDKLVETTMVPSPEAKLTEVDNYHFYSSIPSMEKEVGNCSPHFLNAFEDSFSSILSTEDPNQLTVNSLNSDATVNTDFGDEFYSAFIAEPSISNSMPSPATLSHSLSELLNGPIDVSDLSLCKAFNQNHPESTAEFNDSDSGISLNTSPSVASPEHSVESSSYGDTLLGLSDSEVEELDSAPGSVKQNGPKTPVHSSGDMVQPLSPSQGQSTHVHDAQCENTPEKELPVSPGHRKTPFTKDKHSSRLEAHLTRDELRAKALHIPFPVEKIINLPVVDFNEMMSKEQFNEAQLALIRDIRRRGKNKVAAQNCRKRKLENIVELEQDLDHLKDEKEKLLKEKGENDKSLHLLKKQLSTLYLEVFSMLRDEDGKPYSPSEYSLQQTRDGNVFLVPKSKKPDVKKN
Nuclear factor NF-kappa-B p105 subunit (Homo sapiens), sequence (P19838 whole entry, looked up): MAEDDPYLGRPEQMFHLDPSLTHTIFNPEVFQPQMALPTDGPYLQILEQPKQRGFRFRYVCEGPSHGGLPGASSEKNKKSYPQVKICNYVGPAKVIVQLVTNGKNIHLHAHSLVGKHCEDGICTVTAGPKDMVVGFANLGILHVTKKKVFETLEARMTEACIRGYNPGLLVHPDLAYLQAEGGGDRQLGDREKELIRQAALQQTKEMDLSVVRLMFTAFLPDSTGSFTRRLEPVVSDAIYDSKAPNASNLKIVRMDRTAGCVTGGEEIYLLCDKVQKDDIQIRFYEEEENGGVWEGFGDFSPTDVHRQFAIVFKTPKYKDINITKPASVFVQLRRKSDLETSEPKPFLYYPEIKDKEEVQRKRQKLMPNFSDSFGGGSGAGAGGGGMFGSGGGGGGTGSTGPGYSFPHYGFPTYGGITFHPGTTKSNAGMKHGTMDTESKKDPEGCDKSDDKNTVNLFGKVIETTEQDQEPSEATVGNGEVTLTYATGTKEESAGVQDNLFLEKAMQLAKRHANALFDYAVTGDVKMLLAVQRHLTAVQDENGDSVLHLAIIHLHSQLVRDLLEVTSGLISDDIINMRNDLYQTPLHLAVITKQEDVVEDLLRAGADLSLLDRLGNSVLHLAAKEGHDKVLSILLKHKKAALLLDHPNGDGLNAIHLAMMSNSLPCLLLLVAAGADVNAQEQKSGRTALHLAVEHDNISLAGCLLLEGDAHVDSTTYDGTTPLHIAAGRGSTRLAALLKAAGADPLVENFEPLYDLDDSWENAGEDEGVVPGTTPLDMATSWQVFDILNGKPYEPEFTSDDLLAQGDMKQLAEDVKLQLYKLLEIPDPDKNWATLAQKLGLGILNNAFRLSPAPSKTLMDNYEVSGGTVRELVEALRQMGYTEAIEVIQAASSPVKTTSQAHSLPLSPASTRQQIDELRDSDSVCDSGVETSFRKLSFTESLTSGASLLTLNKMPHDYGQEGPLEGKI

For orientation: AC50 means the midpoint of the concentration-response curve, whichever way the signal moves. In the case of `CN(C)CCOC(c1ccccc1)c1ccccc1`, the outcome in [1], in experiment [2], in [3], in experiment [4], in experiment [5] and in [7] was inactive. Further, the outcome in experiment [8] is “inactive”; in the experiment with MYC, MYC (gene 4609) it was “inactive”; in experiment [9] it was “inactive”; in [10], “inactive”; in experiment [11] it was “inactive”; in experiment [12] it was “inactive”. Also, the molecule was called inactive in [13], in [14], in experiment [15], in experiment [16] and in [17]. The concentration at half-maximal activity (AC50) in [6] is 50 µM (active).
Take `CCCCCCCCCCCCOS(=O)(=O)O`: the AC50 in [1] is 93.1 µM (active); in experiment [3] it was 79.9 µM (active); in [4] it was 50 µM (active); in experiment [5] it was 80.4 µM (active); in experiment [7] it was 86.2 µM (active); in experiment [8], 70.2 µM (active). Moreover, the concentration at half-maximal activity (AC50) in experiment [13] was 77.5 µM (active); in experiment [14], 36.9 µM (active). For the same molecule, the outcome in experiment [2] is “inactive”; in experiment [6], “inactive”; with MYC, MYC (gene 4609), “inactive”; in experiment [9] it was “inactive”; in experiment [10], “inactive”; in experiment [15], “inactive”. In addition, the molecule was called inactive in [18], in [16] and in [17].
As for `CCCCCCCCCCCCCCC`, the molecule was classed as inactive in experiment [1], in experiment [2], in experiment [3], in experiment [4], in experiment [5] and in experiment [6]. In addition, the outcome in [7] is “inactive”; in [8] it was “inactive”; with MYC, MYC (gene 4609), “inactive”; in [9], “inactive”; in experiment [10], “inactive”; in [19], “inactive”. Besides, the call in experiment [11], in experiment [12], in experiment [13], in experiment [14], in experiment [15] and in experiment [18] was inactive. Moreover, the call in experiment [16] and in [17] was inactive.
With `O=C(c1ccccc1)c1ccccc1`, the molecule was called inactive in [1], in experiment [2], in [3], in experiment [4], in experiment [5] and in [6]. Also, the outcome in experiment [7] is “inactive”; in experiment [8], “inactive”; with MYC, MYC (gene 4609), “inactive”; in [9], “inactive”; in experiment [10] it was “inactive”; in [11], “inactive”. For the same molecule, the call in [12], in experiment [13], in experiment [14], in experiment [15], in [16] and in experiment [17] was inactive.
